± gives the standard deviation of the averaged measurements.
What was measured:
[1] = tested on: E18 rat cortical neuron-glia co-culture; assay: fiber score / MBP score (myelination specific beyond OL differentiation) (ratio); higher = more myelination-specific MBP alignment; settings: treatment time: 8 days (DIV5-DIV13)
In short: (§1)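 Primary E18 rat cortical co-cultures (papain-dissociated, 20,000 cells/well on poly-d-lysine/laminin 96-well plates) received library compounds at 1 or 5 µM in myelination medium from DIV5 to DIV13. Cells were fixed in 4 % paraformaldehyde and immunostained for MBP and Olig2 with DAPI, and four 10X fields per well in duplicate wells were analysed. The read-out is fiber score (continuous MBP fiber length per Olig2+ nucleus) divided by MBP score (thresholded MBP area × intensity per Olig2+ nucleus).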

[2] = tested on: E18 rat cortical neuron-glia co-culture; assay: myelination (MBP fiber length per Olig2+ nucleus), % of 1 µM DAPT response (DMSO = 0) (% of DAPT); higher = more myelination, active = 50 or more; settings: treatment time: 8 days (DIV5-DIV13)
In short: as §1, with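 “Myelination was continuous straight” for “The read-out is fiber score (continuous”, “nucleus, normalised to 0.1 % DMSO (0) and a 1 µM positive control (100).” for “nucleus) divided by MBP score (thresholded MBP area × intensity per Olig2+ nucleus).”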

N=C(N)NC(=O)c1nc(Cl)c(N)nc1N [Amiloride]
fiber score / MBP score ([1]; 1 µM): 0.887
fiber score / MBP score ([1]; 5 µM): 0.827
myelination ([2]; 1 µM): -12.4 (inactive)
myelination ([2]; 5 µM): 16.9 (inactive)

Cc1ccc(C)c(OCCCC(C)(C)C(=O)O)c1 [Gemfibrozil]
fiber score / MBP score ([1]; 1 µM): 0.476
fiber score / MBP score ([1]; 5 µM): 0.995
myelination ([2]; 1 µM): -13.7 (inactive)
myelination ([2]; 5 µM): -7.17 (inactive)

COC(=O)C1=C(C)NC(C)=C(C(=O)OCCN(C)Cc2ccccc2)C1c1cccc([N+](=O)[O-])c1 (stereo not given) [Nicardipine]
fiber score / MBP score ([1]; 1 µM): 0.629
fiber score / MBP score ([1]; 5 µM): 0.824
myelination ([2]; 1 µM): -8.17 (inactive)
myelination ([2]; 5 µM): -21.2 (inactive)

CCCCN1CCCC1CNC(=O)c1cc(C#N)c2ccccc2c1OC (stereo not given) [Nafadotride]
fiber score / MBP score ([1]; 1 µM): 0.516
fiber score / MBP score ([1]; 5 µM): 0.414
myelination ([2]; 1 µM): -15 (inactive)
myelination ([2]; 5 µM): -20.4 (inactive)

Nc1ncnc2c1ncn2[C@@H]1O[C@H](CO)[C@@H](O)[C@H]1O [Adenosine]
fiber score / MBP score ([1]; 1 µM): 1.08
fiber score / MBP score ([1]; 5 µM): 0.875
myelination ([2]; 1 µM): -4.96 (inactive)
myelination ([2]; 5 µM): -4.36 (inactive)

CC12CC3CC(C)(C1)CC(N)(C3)C2 [Memantine]
fiber score / MBP score ([1]; 1 µM): 1.07 ± 0.024
fiber score / MBP score ([1]; 5 µM): 0.838 ± 0.13
myelination ([2]; 1 µM): 12.9 (inactive)
myelination ([2]; 5 µM): -7.18 (inactive)

COc1ccc2c(c1)c(CC(=O)O)c(C)n2C(=O)c1ccc(Cl)cc1 [Indomethacin]
fiber score / MBP score ([1]; 1 µM): 0.699
fiber score / MBP score ([1]; 5 µM): 0.877
myelination ([2]; 1 µM): -12.4 (inactive)
myelination ([2]; 5 µM): -7.64 (inactive)

Nc1nc(F)nc2c1ncn2[C@@H]1O[C@H](CO)[C@@H](O)[C@@H]1O [Fludarabine]
fiber score / MBP score ([1]; 1 µM): 0.675
fiber score / MBP score ([1]; 5 µM): 0.885
myelination ([2]; 1 µM): -29.4 (inactive)
myelination ([2]; 5 µM): 34.3 (inactive)

Cc1cnc(NC(=O)C2=C(O)c3ccccc3S(=O)(=O)N2C)s1 [Meloxicam]
fiber score / MBP score ([1]; 1 µM): 0.958
fiber score / MBP score ([1]; 5 µM): 1
myelination ([2]; 1 µM): -0.993 (inactive)
myelination ([2]; 5 µM): 3.06 (inactive)

COc1ccccc1OCC(O)COC(N)=O (stereo not given) [Methocarbamol]
fiber score / MBP score ([1]; 1 µM): 0.67
fiber score / MBP score ([1]; 5 µM): 0.985
myelination ([2]; 1 µM): -9.38 (inactive)
myelination ([2]; 5 µM): -3.49 (inactive)

— the supplement of paper PMC4840960
